Source: PubChem BioAssay (NCATS)
Inconclusive results are not listed. Unmarked numbers belong to inactive results. Calls of active or inactive are those of the source. The call rests on the fitted dose curve; tested in HEK293 reporter line.

Assay: qHTS for Inhibitors of the Functional Ribonucleoprotein Complex (vRNP) of Lassa (LASV) Arenavirus: Viability assay - alamar blue signal for LASV Primary Screen (AID 1347083); further: nearly all actives have a fitted effect of over 80% in size
Settings: cell viability, alamar blue fluorescence (LASV minigenome counter-screen); series mostly up to 57.5 µM; activity change, negative = reduced viability: at the top concentration
On the % scale 0 is the no-effect control and ±100 the full control effect; potency means the concentration at half of the fitted maximal effect.

Compound | activity change, negative = reduced viability | Potency
Cc1c(N)nc([C@H](CC(N)=O)NC[C@H](N)C(N)=O)nc1C(=O)N[C@H](C(=O)N[C@H](C)[C@@H](O)[C@H](C)C(=O)N[C@H](C(=O)NCCc1nc(-c2nc(C(=O)NCCCCN=C(N)N)cs2)cs1)[C@@H](C)O)[C@@H](O[C@@H]1O[C@@H](CO)[C@@H](O)[C@H](O)[C@@H]1O[C@H]1O[C@H](CO)[C@@H](O)[C@H](OC(N)=O)[C@@H]1O)c1cnc[nH]1 | 4.81% | 
O=C1c2ccccc2C(=O)C1C(=O)C(c1ccccc1)c1ccccc1 | 5.1% | 
C[C@]12Cc3cn[nH]c3C[C@@H]1CC[C@@H]1[C@@H]2CC[C@@]2(C)[C@H]1CC[C@]2(C)O | -3.63% | 
O=C1CN(/N=C/c2ccc([N+](=O)[O-])o2)C(=O)N1 | -5.21% | 
O=C(O)Cc1ccc(-c2ccccc2)cc1 | 7.68% | 
C[C@]12CCC(=O)C=C1CC[C@@H]1[C@H]3CC[C@](C)(O)[C@@]3(C)CC[C@@H]12 | -28.1% [at 115 µM] | 
COc1cc(C(=O)NS(=O)(=O)c2ccccc2C)ccc1Cc1cn(C)c2ccc(NC(=O)OC3CCCC3)cc12 | 9.41% | 
C[C@]12CC[C@H]3[C@@H](CC[C@@]45O[C@H]4C(O)=C(C#N)C[C@]35C)[C@H]1CC[C@H]2O | 12.1% | 
CC(C)Cc1ccc(C(C)C(=O)O)cc1 (stereo not drawn) |  | inactive
COc1cc(NS(C)(=O)=O)ccc1Nc1c2ccccc2nc2ccccc12 |  | 2510 nM (active)
CC(Cc1ccccc1)N(C)Cc1ccco1 (stereo not drawn) | 7.25% | 
Nc1cc(C(Cl)=C(Cl)Cl)c(S(N)(=O)=O)cc1S(N)(=O)=O | -0.0573% | 
CCCC(=O)O[C@]1(C(=O)CO)CC[C@H]2[C@@H]3CCC4=CC(=O)CC[C@]4(C)[C@H]3[C@@H](O)C[C@@]21C | 11.5% | 
